Shown are actives, neighbours in structure and some others; about 2.4% of the full set was active somewhere.
TDP1 block: qHTS Assay for Inhibitors of Tyrosyl-DNA Phosphodiesterase (TDP1); Tyrosyl-DNA phosphodiesterase 1 (Homo sapiens), Q9NUW8; recombinant TDP1, AlphaScreen DNA substrate cleavage; Potency, µM (titrated, usually from 130 µM), for the others: at the highest dose activity change, negative = inhibition, actives largely listed as inhibitors; 0.28% of 350,000 active; AID 485290, 2010; note: % is set by controls: 0 for no effect and ±100 for the full control effect; nearly all actives have a fitted effect of over 40% in size
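Compounds were preincubated with Tdp1 (1 nM final) for 15 min at room temperature before substrate (15 nM final) started a 5 min reaction; beads (10 ug/ml final) were then added for 10 min before AlphaScreen detection.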
POLI inh: qHTS for Inhibitors of Polymerase Iota. Pol iota fluorescent replication assay, 10 min. Potency, µM (doses to about 115 µM), without a hit: at the top dose activity, negative = inhibition, hits mostly inhibitors. 1% of 390,000 active
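Pol iota at 10 nM preincubated 15 min with compounds at room temperature; reaction started with fluorescent substrate, 50 nM final. Fluorescence read kinetically at 0 and 10 min; buffer-only wells as negative control.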
Pol eta inh: qHTS for Inhibitors of Polymerase Eta | DNA polymerase eta (Homo sapiens), Q9Y253 | recombinant Pol eta, fluorescent DNA replication assay | Potency, µM (highest dose often 114 µM), inactives show top-dose activity change, negative = inhibition, actives largely listed as inhibitors | 1.2% of 390,000 active; note: % is set by controls: 0 for no effect and ±100 for the full control effect
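Fluorescent replication assay: 50 nM final substrate added after a 15 min room-temperature compound preincubation with 10 nM enzyme. Signal taken at 0 min and again at 10 min.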
FEN1 inhibitor: qHTS Assay for the Inhibitors of Human Flap endonuclease 1 (FEN1); Recombinant FEN1 flap cleavage, fluorescence, 15 min; 0.35% of 390,000 active; P39748; AID 588795, 2011; Potency, µM (top dose mostly 114 µM), without a hit: at the top dose activity change, negative = inhibition, actives largely listed as inhibitors; note: % is set by controls: 0 for no effect and ±100 for the full control effect; nearly all actives have a fitted effect of over 65% in size
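Compounds are tested as a concentration series against 10 nM FEN1; after a 15 min room-temperature preincubation, 50 nM substrate starts cleavage, with plate reads at 0 and 15 min. Normalized responses are fitted by a Hill equation.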
POLK inh: qHTS for Inhibitors of Polymerase Kappa | DNA polymerase kappa (Homo sapiens), Q9UBT6 | purified Pol kappa, fluorescent DNA synthesis assay, 10 min | Potency, µM (top dose mostly 107 µM), for inactives: at the highest dose activity, negative = inhibition, actives largely listed as inhibitors | 0.53% of 400,000 active; note: % is set by controls: 0 for no effect and ±100 for the full control effect
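Inhibition of 10 nM Pol kappa is measured by a fluorescent read-out at 0 and 10 min following addition of 50 nM substrate (final), with a 15-min room-temperature compound preincubation.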
Pol beta inh: qHTS Assay for Inhibitors of DNA Polymerase Beta. Pol beta primer extension/strand displacement, fluorescence kinetic. Potency, µM (doses to about 114 µM), without a hit: top-dose activity change, negative = inhibition, usual class: inhibitors. P06746. AID 485314, 2010. 1.3% of 340,000 active; note: % is set by controls: 0 for no effect and ±100 for the full control effect
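Curves were derived by four-parameter Hill fits of normalized qHTS data. The kinetic fluorescent primer-extension read was taken at 0 and 10 min after 50 nM substrate, following a 15 min room-temperature preincubation of 10 nM enzyme with compounds.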
Numbers without * were called inactive; ? = inconclusive; . = no result shown; [ ] = another dose, or the depositor's remark. Calls come from the whole dose curve; as a rule, active = well fitted curve in the direction sought with a large enough effect; inconclusive = small, poorly fitted or top-dose-only effect, or another doubt; inactive = no such curve, though single readings can be large; an effect the other way counts as inactive or inconclusive. Potency is the fitted concentration of half-maximal effect.

SMILES	TDP1 block	POLI inh	Pol eta inh	FEN1 inhibitor	POLK inh	Pol beta inh
O=C(Cn1cc(C(F)(F)F)ccc1=O)Nc1ccc(N2CCOCC2)cc1	5%	95%	-26%	2%	0%	-5%
O=C1c2ccccc2-c2cc([N+](=O)[O-])c([N+](=O)[O-])cc21	.	2.2µM*	.	?	0%	.
COc1ccccc1-c1nc2c(c(SCC(=O)Nc3ccccc3F)n1)Cc1c(CO)cnc(C)c1O2	8%	4%	-1%	11%	-10%	79µM*
O=C1N=C(N2CCN(c3ccccc3)CC2)S/C1=C\c1cn[nH]c1-c1ccccc1	-3%	8%	-4%	8%	-7%	14%
Cc1ccc(-c2ccc(S(=O)(=O)Nc3cccnc3)cc2)cc1	-5%	54%	-21%	2%	-6%	50µM*
CCCc1ccc(OCc2nc(-c3ccc(NC(=O)c4cccs4)cc3)no2)cc1	5%	8%	?	-4%	-2%	?
CCCCOCC1CN(c2ccccc2)C(=O)CS1 (configuration not stated)	2%	0%	20µM*	13%	-8%	?
COc1cc(/C=N/NC(=O)Cc2ccc(Br)cc2)cc(OC)c1O	-2%	61%	-16%	6%	-13%	22µM*
O=C(Oc1coc(CSc2nnc(NC(=O)C3CC3)s2)cc1=O)c1c(F)cccc1F	.	?	?	-20%	-43%	20µM*
O=S1(=O)Nc2c(cc(Cl)c3ccc(Cl)nc23)-c2ccccc21	?	?	.	?	79µM*	.
CC(=O)Oc1ccc2c(=O)c(/C=N/c3cc(=O)[nH]c(=S)[nH]3)coc2c1	79µM*	?	?	-16%	-22%	-17%
O=C(O)CCN1C(=O)/C(=C\c2ccncc2)SC1=S	3%	46%	2%	-2%	8%	1%
CC1(C)c2ccccc2N2CC(=O)N(CC(N)=O)C21C (configuration not stated)	7%	?	?	79µM*	45µM*	45µM*
CCCC1=Nc2cc(C(=O)NC(C)c3ccccc3)ccc2Sc2ccc(C)cc21 (configuration not stated)	8%	89µM*	-10%	?	?	-14%
CCn1c(SCC(=O)NCc2ccco2)nc2ccccc2c1=O	4%	26%	22%	15%	2%	-19%
CC(=O)N1CCc2c(sc3c2c(=O)n(-c2ccccc2Cl)c(=O)n3Cc2cccc(C)c2)C1	10%	12%	-25%	-8%	-1%[60.1 µM]	-18%
COc1ccc(C2Nc3ccccc3C(=O)N2CCc2ccc(Cl)cc2Cl)cc1COc1ccc(NC(C)=O)cc1 (configuration not stated)	1%	.	.	.	.	.
CCC(=O)Nc1ccc(S(=O)(=O)NCc2cccn2Cc2cccc(C)c2)cc1	9%	89µM*	-18%	-21%	-11%[60.1 µM]	25%
NC(=O)c1ccsc1NC(=O)COC(=O)c1ccccc1F	1%	79µM*	-7%	10%	-3%	.
O=C(N/N=C/c1ccc([N+](=O)[O-])o1)c1sc2ccccc2c1Cl	.	20µM*	?	40µM*	50µM*	?
COc1ccc(O)c(/C=N/NC(=S)Nc2cccc(S(=O)(=O)N(C)C)c2)c1	3%	11%	-9%	-24%	-14%	-2%
O=C(CCS(=O)(=O)c1ccc(Br)cc1)NCc1ccc(F)cc1	50µM*	-83%	40µM*	-1%	?	?
CCC1CCCCN1S(=O)(=O)c1ccc(C(=O)Nc2sc3c(c2C(=O)NC)CCC3)cc1 (configuration not stated)	3%	-11%	-5%	-17%	-3%[60.1 µM]	-21%

Source: PubChem (National Center for Advancing Translational Sciences (NCATS))
